From PubChem BioAssay (NCATS)
“And” between values parts separate entries of the source, which are not always exact repeats. Equal values may be shown once. Results filed as inconclusive are left out. The source made the active and inactive calls. Calls come from the whole dose curve; as a rule, active = well fitted curve in the direction sought with a large enough effect; inconclusive = small, poorly fitted or top-dose-only effect, or another doubt; inactive = no such curve, though single readings can be large; an effect the other way counts as inactive or inconclusive.

How the values were obtained:
[1] = Quantitative highthroughput screen to assess conditional lethalithy of NOMO1 cells grown in Human Plasma-Like Medium with dialyzed fetal bovine serum (HPLM+ds) (AID 1963878); note: nearly all actives have a fitted effect of over 35% in size;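 for viability: 100% = DMSO wells and 0% = empty wells on each plate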
Method in brief: (§1)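 Each medium arm—HPLM with 10% dialyzed FBS, or RPMI1640 with 5 mM glucose and 10% untreated or dialyzed FBS—was screened against an 11-point, 3-fold compound titration for 48 h at 37 °C, with CellTiter-Glo luminescence as endpoint.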

[2] = Quantitative highthroughput screen to assess conditional lethalithy of P12 Ichikawa cells grown in RPMI1640 with dialyzed fetal bovine serum (RPMI+ds) (AID 1963880); settings: Potency: P12-Ichikawa viability; note: nearly all actives have a fitted effect of over 35% in size;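 for viability: 100% = DMSO wells and 0% = empty wells on each plate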
Method in brief: as §1

[3] = Quantitative highthroughput screen to assess conditional lethalithy of P12 Ichikawa cells grown in RPMI1640 with untreated serum (RPMI+s) (AID 1963881); settings: Potency: viability; note: nearly all actives have a fitted effect of over 35% in size;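 for viability: series mostly up to about 46 µM; 100% = DMSO wells and 0% = empty wells without cells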
Method in brief: as §1

[4] = Quantitative highthroughput screen to assess conditional lethalithy of SEM cells grown in Human Plasma-Like Medium with dialyzed fetal bovine serum (HPLM+ds) (AID 1963882); note: nearly all actives have a fitted effect of over 35% in size; for viability: series mostly up to about 46 µM
Method in brief: as §1

[5] = Quantitative highthroughput screen to assess conditional lethalithy of SEM cells grown in RPMI1640 with unreated serum (RPMI+s) (AID 1963883); note: nearly all actives have a fitted effect of over 35% in size;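 for viability: 100% = DMSO wells and 0% = empty wells without cells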
Method in brief: as §1

[6] = Quantitative highthroughput screen to assess conditional lethalithy of P12 Ichikawa cells grown in Human Plasma-Like Medium with dialyzed fetal bovine serum (HPLM+ds) (AID 1963879); settings: Potency: viability; note: nearly all actives have a fitted effect of over 35% in size; for viability: series mostly up to about 46 µM
Method in brief: as §1

[7] = Quantitative highthroughput screen to assess conditional lethalithy of SEM cells grown in RPMI1640 with dialyzed fetal bovine serum (RPMI+ds) (AID 1963884); note: nearly all actives have a fitted effect of over 35% in size;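 for viability: series mostly up to about 46 µM; 100% = DMSO control wells and 0% = empty wells without cells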
Method in brief: as §1

[8] = Cellular viability qHTS for adrenocortical cancer (ACC) cell line SW-13 (AID 1963989); settings: SW-13 ACC cells viability, CellTiter-Glo, 48 h; activity (max response): hits give low values; note: nearly all actives have a fitted effect of over 65% in size;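 for activity (max response): cells grown in serum-free medium with ITS supplement; % is set by controls: 0 for no effect and ±100 for the full control effect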
Method in brief: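 Viability was read as CellTiter-Glo luminescence after 48 h compound treatment (up to 46 uM final) of SW-13 cells grown serum-free; titration curves were fit with a four-parameter logistic model to give IC50 and efficacy.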

[9] = Cellular viability qHTS for adrenocortical cancer (ACC) cell line NCI-H295R (AID 1963990); note: nearly all actives have a fitted effect of over 60% in size
Method in brief: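 CellTiter-Glo ATP luminescence, read 48 h after compound addition, measured viability of NCI-H295R adrenocortical cells grown serum-free with ITS. Final concentrations spanned up to 46 uM. Data normalized to DMSO and doxorubicin, fitted for IC50 and maximal response.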
Potency is the fitted concentration of half-maximal effect.

CON(C)C(=O)N1N=C(c2cc(F)ccc2F)S[C@]1(CCCN)c1ccccc1
inactive: Potency [1] | Potency [2] | Potency [3] | Potency [4] | Potency [5]

CCC(=O)NC[C@H](Cc1ccc(OCCc2nc(-c3ccccc3)oc2C)cc1)NC(C)=CC(=O)c1ccc(C(F)(F)F)cc1
active: Potency [6] 10.5 µM | Potency [2] 16.6 µM

Nc1nc(F)nc2c1ncn2[C@@H]1O[C@H](COP(=O)(O)O)[C@@H](O)[C@H]1O
active: Potency [1] 9.35 µM | Potency [4] 1.48 µM | Potency [5] 8.33 µM | Potency [7] 1.87 µM

COC(=O)[C@@H]1[C@H]2C[C@@H]3c4[nH]c5ccccc5c4CCN3C[C@@H]2CC[C@@H]1O
inactive: Potency [4] | Potency [7]
active: Potency [6] 2.96 µM | Potency [2] 5.26 µM | Potency [3] 3.32 µM

CON=C(C(=O)N[C@@H]1C(=O)N2C(C(=O)O)=C(CSC(=O)c3ccco3)CS[C@H]12)c1csc(N)n1
inactive: Potency [6] | Potency [3] | Potency [4] | Potency [5] | Potency [7]

CC(C)OC(=O)[C@H](C)N[P@](=O)(OC[C@H]1O[C@@H](n2ccc(=O)[nH]c2=O)[C@](C)(F)[C@H]1O)Oc1ccccc1
active: Potency [6] 1.32 µM | Potency [2] 4.69 µM | Potency [3] 6.62 µM | Potency [4] 4.69 µM | Potency [7] 8.33 µM

O=C(Cc1cccc(OC(F)(F)F)c1)Nc1ccc(CCCCc2nnc(NC(=O)Cc3ccccn3)s2)nn1
inactive: Potency [6] | activity (max response) [8] 11.1% | Potency [9]
active: Potency [4] 0.0524 µM

CCOc1ccccc1N=Nc1c(C)[nH]n(-c2nc(-c3ccccc3)cs2)c1=O
active: Potency [6] 16.6 µM | Potency [4] 5.26 µM | Potency [5] 6.62 µM | Potency [7] 7.43 µM
inactive: Potency [2] | Potency [3] | activity (max response) [8] -16.4% | Potency [9]

CCC(=C(c1ccc(O)cc1)c1ccc(OCCNC)cc1)c1ccccc1
active: Potency [6] 4.18 µM | Potency [4] 13.2 µM | Potency [5] 7.43 µM

Cc1cc(N2CCOCC2)cc2[nH]c(-c3c(NC[C@@H](O)c4cccc(Cl)c4)cc[nH]c3=O)nc12
active: Potency [4] 1.48 µM | Potency [7] 1.87 µM | Potency [9] 5.01 µM
inactive: Potency [6] | Potency [2]

CN[C@H]1[C@@H](O[C@@H]2[C@H](O[C@@H]3[C@@H](O)[C@@H](O)[C@@H](N=C(N)N)[C@@H](O)[C@@H]3N=C(N)N)O[C@H](C)[C@@]2(O)C=O)O[C@@H](CO)[C@@H](O)[C@H]1O
inactive: Potency [6] | Potency [2] | Potency [3] | Potency [4] | Potency [5]

COc1cc2nc(N(C)CCCNC(=O)C3CCCO3)nc(N)c2cc1OC (stereo not drawn)
inactive: Potency [6] | Potency [2] | Potency [3] | Potency [4] | Potency [7] | Potency [9]

CO[C@H]1O[C@@H]2O[C@@]3(C)CC[C@@H]4[C@@H](C)CC[C@@H]([C@H]1C)[C@@]24OO3
active: Potency [2] 14.8 µM | Potency [3] 16.6 µM
inactive: Potency [6] | Potency [4]

CCCCCN=C(N)NN=Cc1c[nH]c2ccc(OC)cc12
active: Potency [6] 13.2 µM | Potency [2] 14.8 µM | Potency [3] 13.2 µM | Potency [5] 11.8 µM

COc1cc2c(cc1OC)[C@@H]1Cc3ccc(OC)c(OC)c3CN1CC2
inactive: Potency [6] | Potency [2] | Potency [3] | Potency [5] | Potency [7]

COC(=O)C=CC(=O)OC
active: Potency [6] 0.935 µM | Potency [2] 1.48 µM | Potency [3] 2.64 µM | Potency [5] 1.32 µM

COc1cc(OC)c(C=CS(=O)(=O)Cc2ccc(OC)c(NCC(=O)O)c2)c(OC)c1
active: Potency [6] 0.264 µM | Potency [2] 0.166 µM | Potency [3] 0.235 µM | Potency [5] 0.209 µM | Potency [7] 0.118 µM

CCOC1OC(=O)C[C@H]1NC(=O)[C@@H]1CCCN1C(=O)[C@@H](NC(=O)c1ccc(N)c(Cl)c1)C(C)(C)C (stereo partly drawn)
active: Potency [6] 1.66 µM | Potency [2] 3.32 µM | Potency [3] 1.87 µM
inactive: Potency [4] | Potency [5] | Potency [7]

CC1=C(C)C(=O)C(C(CCCCCC(=O)O)c2ccccc2)=C(C)C1=O (stereo not drawn)
active: Potency [3] 8.33 µM
inactive: Potency [6] | activity (max response) [8] 0.763% and -13.4% | Potency [9]

CC[C@H](CC[C@@H](C)[C@H]1CC[C@H]2[C@@H]3CC=C4C[C@@H](O)CC[C@]4(C)[C@@H]3CC[C@]12C)C(C)C
inactive: Potency [2] | Potency [3] | Potency [4] | Potency [5] | Potency [7]

CC(=O)ON=C1C(c2c(O)[nH]c3cc(Br)ccc23)=Nc2ccccc21
active: Potency [6] 20.9 µM | Potency [4] 1.18 µM | Potency [7] 0.935 µM

Cc1ccc(N(CC2=NCCN2)c2cccc(O)c2)cc1
inactive: Potency [6] | Potency [3] | Potency [5] | Potency [9]
active: Potency [8] 23.1 µM and 25.1 µM

COc1cc(C(=O)NS(=O)(=O)c2ccccc2C)ccc1Cc1cn(C)c2ccc(NC(=O)OC3CCCC3)cc12
active: Potency [9] 28.2 µM
inactive: Potency [6]

O=c1[nH]c(=O)n([C@H]2C[C@@H](O)[C@@H](CO)O2)cc1C(F)(F)F
active: Potency [6] 1.18 µM | Potency [3] 3.72 µM | Potency [5] 9.35 µM | Potency [7] 1.87 µM

COc1ccc(-c2oc3cc(OC)ccc3c2C(=O)c2ccc(C#N)cc2)cc1
inactive: Potency [4] | Potency [5] | Potency [7]
active: Potency [6] 1.87 µM | Potency [3] 1.32 µM

N#CC(=C(N)Sc1ccc(N)cc1)c1ccccc1C(F)(F)F
inactive: Potency [2]

CCNC(=O)CCCC=CC[C@@H]1[C@H](C=CC(O)CCc2ccccc2)[C@@H](O)C[C@@H]1O (stereo partly drawn)
inactive: Potency [6] | Potency [2] | Potency [3] | Potency [4]

O=C(O)C=Cc1ccc(O)c(O)c1
active: Potency [6] 26.4 µM | Potency [2] 26.4 µM | Potency [5] 13.2 µM | Potency [7] 14.8 µM

CNC(=O)c1cccc(-c2ccc3c(N4CCOC[C@H]4C)nc(N4CCOC[C@H]4C)nc3n2)c1
active: Potency [6] 0.0743 µM | Potency [4] 0.264 µM | Potency [5] 2.64 µM | Potency [7] 0.469 µM

COc1ccc(Cc2nccc3cc(OC)c(OC)cc23)cc1OC
inactive: Potency [6] | Potency [3] | Potency [4]

Cc1onc(-c2ccccc2)c1C(=O)N[C@@H]1C(=O)N2[C@@H](C(=O)O)C(C)(C)S[C@@H]12
active: Potency [2] 1.05 µM | Potency [3] 1.32 µM
inactive: Potency [4] | Potency [7]

COc1cc2c(cc1O)CCC1C2CC[C@@]2(C)C1CC[C@@H]2O (stereo partly drawn)
active: Potency [6] 1.87 µM | Potency [3] 2.64 µM

CNC(=O)c1ccc(Nc2cc(Nc3ccccc3S(=O)(=O)C(C)C)c3cc[nH]c3n2)nc1
active: Potency [6] 2.35 µM | Potency [5] 1.48 µM | Potency [7] 1.05 µM

CON=C(C(=O)N[C@@H]1C(=O)N2C(C(=O)OCOC(=O)C(C)(C)C)=C(C=Cc3scnc3C)CS[C@H]12)c1csc(N)n1
active: Potency [2] 16.6 µM | Potency [3] 14.8 µM | Potency [5] 9.35 µM
inactive: Potency [4]

Cc1nc(Nc2ncc(C(=O)Nc3c(C)cccc3Cl)s2)cc(N2CCN(CCO)CC2)n1
active: Potency [6] 1.87 µM | Potency [8] 1.84 µM and 1.41 µM | Potency [9] 20.6 µM and 25.1 µM

Cc1[nH]c(C=C2C(=O)Nc3ccc(S(=O)(=O)N(C)c4cccc(Cl)c4)cc32)c(C)c1C(=O)N1CCN(C)CC1
active: Potency [6] 18.7 µM | Potency [3] 18.7 µM | Potency [4] 13.2 µM | Potency [5] 11.8 µM | Potency [7] 6.62 µM

COc1nccc(-c2c(-c3ccc(F)cc3)ncn2C2CCNCC2)n1
inactive: Potency [6] | Potency [2] | Potency [3] | Potency [4] | activity (max response) [8] -17.6% | Potency [9]

Cc1c[nH]c(C=C2C(=O)Nc3ccccc32)c1CCC(=O)O
active: Potency [6] 2.64 µM | Potency [4] 0.833 µM

Cc1csc(-c2nnc(Nc3ccc(Oc4ncccc4-c4ccnc(N)n4)cc3)c3ccccc23)c1
inactive: activity (max response) [8] -17.7% | Potency [9]
active: Potency [6] 0.0105 µM | Potency [5] 0.0166 µM

CC[C@@]1([C@@H]2O[C@@H]([C@H]3O[C@@](O)(CO)[C@H](C)C[C@H]3C)C[C@H]2C)CC[C@H]([C@]2(C)CC[C@]3(C[C@H](O)[C@@H](C)[C@@H]([C@@H](C)[C@@H](OC)[C@H](C)C(=O)O)O3)O2)O1
active: Potency [2] 2.29 µM | Potency [3] 1.44 µM | Potency [4] 0.512 µM | Potency [5] 0.457 µM | Potency [7] 1.15 µM | Potency [9] 0.715 µM

CNc1nc(-c2ccc3c(N)n[nH]c3c2)cc(N2C[C@@H](C(=O)NC3CCCCC3)CC[C@@H]2C)n1
active: Potency [6] 23.5 µM | Potency [3] 16.6 µM | Potency [4] 16.6 µM | Potency [5] 16.6 µM | Potency [7] 18.7 µM

COc1cc(CNC(=O)CCCCC=CC(C)C)ccc1O
active: Potency [6] 0.332 µM | Potency [2] 0.418 µM | Potency [3] 0.833 µM | Potency [5] 0.526 µM

CC(C)n1c(C=C[C@H](O)C[C@H](O)CC(=O)O)c(-c2ccc(F)cc2)c2ccccc21
active: Potency [6] 5.9 µM | Potency [3] 4.69 µM

COc1ccnc2c1CCCCC2S(=O)c1nc2ccccc2[nH]1 (stereo not drawn)
inactive: activity (max response) [8] 4.45% | Potency [9]

Cc1ccc(NC(=O)[C@H]2CCCN(C(=O)c3c(C)cccc3F)[C@H]2c2ccc(NC3CCCC3)cc2)cc1C(F)(F)F
inactive: activity (max response) [8] -13.2% | Potency [9]

C=CCOc1cc(Cl)ccc1C(=O)NCCN(CC)CC
inactive: activity (max response) [8] -0.164% | Potency [9]

N[C@H](Cc1c[nH]c2ccccc12)C(=O)O
inactive: activity (max response) [8] 5.49% | Potency [9]

CN(C)c1ccc(C(=C2C=CC(=[N+](C)C)C=C2)c2ccccc2)cc1
active: Potency [8] 820 nM | Potency [9] 0.92 µM

Cn1c(-c2ccccc2C(F)(F)F)nnc1C12CCC(c3noc(C4CC(F)(F)C4)n3)(CC1)CC2
inactive: activity (max response) [8] -6.22% | Potency [9]

C[C@@H]1O[C@@H](O[C@@H]2\C=C/C=C\C=C/C=C\C[C@H](C)OC(=O)/C=C\[C@H]3O[C@@H]3C[C@H](O)C[C@]3(O)C[C@@H](O)[C@@H](C(=O)O)[C@H](C2)O3)[C@H](O)[C@H](N)[C@@H]1O
inactive: activity (max response) [8] 8.59% | Potency [9]
